Experimental data from PubChem BioAssay (NCI).
Compounds without any hit were thinned out: in the full panel of roughly 83,000, 20% have a hit.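 Step 1: grow cells in 96-well plates. Step 2: add test compound at a single concentration. Step 3: incubate 48 h. Step 4: record percent growth.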 Activity calls are given as the source filed them. How the source made its calls: active means growth percent below 10; inactive means the rest.

Key:
Assay in all cases: NCI-60 one-dose screen, 48 h (100 = growth as untreated, 0 = no growth, -100 = all killed)
Details in all cases: 10 µM unless noted
NCI-H23 lung = tested on: NCI-H23 lung
NCI-H226 lung = tested on: NCI-H226 lung
NCI-H322M lung = tested on: NCI-H322M lung
HOP-62 NSCLC = tested on: HOP-62 NSCLC
NCI-H460 lung = tested on: NCI-H460 lung
HOP-92 NSCLC = tested on: HOP-92 NSCLC
NCI-H522 lung = tested on: NCI-H522 lung
A549/ATCC NSCLC = tested on: A549/ATCC NSCLC
786-0 renal = tested on: 786-0 renal
COLO 205 colon = tested on: COLO 205 colon

Measured: growth

O=C1c2ccccc2C(=O)c2c(NCCN=Cc3ccccc3O)cccc21
inactive: NCI-H23 lung 66.6% | NCI-H226 lung 56.3% | NCI-H322M lung 68.3% | HOP-62 NSCLC 21.7% | NCI-H460 lung 20.9% | HOP-92 NSCLC 32% | NCI-H522 lung 58.2% | A549/ATCC NSCLC 49% | COLO 205 colon 42.2%
active: 786-0 renal -48.4%

Clc1cc(Cl)cc(N2N=C(c3cccc(Nc4ccncc4)c3)CC2c2ccccc2)c1 (stereo not given)
inactive: NCI-H23 lung 82.8% | NCI-H226 lung 93.1% | NCI-H322M lung 78% | HOP-62 NSCLC 43.6% | HOP-92 NSCLC 55.7% | NCI-H522 lung 65.2% | A549/ATCC NSCLC 45.5% | 786-0 renal 86.3%
active: NCI-H460 lung -76.1% | COLO 205 colon -49.7%

COc1ccc(C(=O)c2cc3c(N)c(C(=O)Nc4ccc(Br)cc4)sc3nc2C)cc1
inactive: NCI-H23 lung 82.7% | NCI-H226 lung 38.5% | NCI-H322M lung 78.9% | HOP-62 NSCLC 21.2% | NCI-H460 lung 50% | HOP-92 NSCLC 66.1% | NCI-H522 lung 39.6% | A549/ATCC NSCLC 79.5% | 786-0 renal 58.2% | COLO 205 colon 85.9%

COc1ccc(C(=O)c2cc(C)c(OC)c(C)c2)c(OC)c1O
inactive: NCI-H23 lung 31.7% | NCI-H322M lung 45.8% | HOP-62 NSCLC 12.9% | A549/ATCC NSCLC 14.5% | 786-0 renal 15.2% | COLO 205 colon 66.8%
active: NCI-H226 lung 7.47% | NCI-H460 lung 2.04% | HOP-92 NSCLC -0.0707% | NCI-H522 lung -9.43%

C[C@]12C[C@H]1CC[C@]1(C)[C@@H]2CC[C@@]23C[C@H](CC[C@H]21)[C@@](O)(CO)C3
inactive: NCI-H23 lung 98.5% | NCI-H226 lung 96.8% | NCI-H322M lung 94.2% | HOP-62 NSCLC 109% | NCI-H460 lung 94.3% | HOP-92 NSCLC 92.9% | NCI-H522 lung 87% | A549/ATCC NSCLC 99.6% | COLO 205 colon 109%
active: 786-0 renal -80.1%

CC1(C)NCCC[C@]2(C)[C@H]3CC=C4[C@@H]5C[C@@](C)(CO)CC[C@]5(C)CC[C@@]4(C)[C@]3(C)CC[C@@H]12
active: NCI-H460 lung 4.29% | COLO 205 colon -4.98%
inactive: NCI-H23 lung 81.3% | NCI-H226 lung 83.9% | NCI-H322M lung 81.7% | HOP-62 NSCLC 88.8% | HOP-92 NSCLC 38.3% | NCI-H522 lung 73.8% | A549/ATCC NSCLC 51% | 786-0 renal 55.5%

CCCC1C(C(=O)OCC)=C(N)Oc2cc(O)ccc21 (stereo not given)
inactive: NCI-H23 lung 90.7% | NCI-H226 lung 78.9% | NCI-H322M lung 109% | HOP-62 NSCLC 76.7% | NCI-H460 lung 93.1% | HOP-92 NSCLC 74.8% | NCI-H522 lung 77.2% | A549/ATCC NSCLC 101% | 786-0 renal 95.1% | COLO 205 colon 96.3%

CCCCCCCCOC(=O)c1ccc(O)c(OC)c1
inactive: NCI-H23 lung 92.5% | NCI-H226 lung 88.5% | NCI-H322M lung 86.9% | HOP-62 NSCLC 99.3% | NCI-H460 lung 104% | HOP-92 NSCLC 84.9% | NCI-H522 lung 73% | A549/ATCC NSCLC 89.6% | 786-0 renal 106% | COLO 205 colon 114%

CNC(=O)c1c(NC(=O)c2ccc(C(C)C)cc2)sc2c(CN(C)C)c(O)ccc12
inactive: NCI-H23 lung 101% | NCI-H226 lung 95.2% | NCI-H322M lung 94.2% | HOP-62 NSCLC 98.9% | NCI-H460 lung 38.7% | HOP-92 NSCLC 64.7% | NCI-H522 lung 77.8% | A549/ATCC NSCLC 115% | 786-0 renal 83.9% | COLO 205 colon 97.6%

CC(=O)Nc1ccc(S(=O)(=O)NC2CCCCC2)cc1
inactive: NCI-H23 lung 99.9% | NCI-H226 lung 86.6% | NCI-H322M lung 96.5% | HOP-62 NSCLC 96.3% | NCI-H460 lung 102% | HOP-92 NSCLC 89.3% | NCI-H522 lung 92% | A549/ATCC NSCLC 93.3% | 786-0 renal 99.8% | COLO 205 colon 103%

CCCCCCCCN1C(=O)/C(=c2\sc3n(c2=O)C2C(NN=3)N(CC)C(=O)N2CC)c2ccccc21 (stereo not given)
inactive: NCI-H23 lung 79.1% | NCI-H226 lung 91.9% | NCI-H322M lung 83% | HOP-62 NSCLC 47.3% | NCI-H460 lung 88% | HOP-92 NSCLC 62.7% | NCI-H522 lung 66.6% | A549/ATCC NSCLC 75.9% | 786-0 renal 65.7% | COLO 205 colon 104%

NC(=O)c1cccc(-c2ccccc2N2CCCCC2)c1
inactive: NCI-H23 lung 103% | NCI-H226 lung 98.9% | NCI-H322M lung 91% | HOP-62 NSCLC 99.5% | NCI-H460 lung 108% | HOP-92 NSCLC 103% | NCI-H522 lung 85.7% | A549/ATCC NSCLC 99.1% | 786-0 renal 85.3% | COLO 205 colon 121%

COc1ccc(-c2nc(N/N=C/c3ccco3)nc(N3CCOCC3)c2C#N)cc1
inactive: NCI-H23 lung 81% | NCI-H226 lung 84.8% | NCI-H322M lung 87.1% | HOP-62 NSCLC 68.1% | NCI-H460 lung 66.4% | HOP-92 NSCLC 49.2% | NCI-H522 lung 76.9% | A549/ATCC NSCLC 81.9% | 786-0 renal 54.7% | COLO 205 colon 85.7%

CSc1nc(O)c(-c2ccccc2)c(=O)[nH]1
inactive: NCI-H23 lung 103% | NCI-H226 lung 99.1% | NCI-H322M lung 101% | HOP-62 NSCLC 105% | NCI-H460 lung 104% | HOP-92 NSCLC 101% | NCI-H522 lung 94.2% | A549/ATCC NSCLC 100% | 786-0 renal 101% | COLO 205 colon 103%

Cc1ccc(/C=C/C(=O)c2ccc(N)cc2)c(C)c1
inactive: NCI-H23 lung 10.4% | NCI-H226 lung 109% | NCI-H322M lung 93% | HOP-62 NSCLC 104% | NCI-H460 lung 97.2% | HOP-92 NSCLC 88.2% | A549/ATCC NSCLC 99.2% | COLO 205 colon 60.3%
active: NCI-H522 lung -76.5% | 786-0 renal -63.5%

CC(C)(C)OC(=O)N1CCN(c2ccc(N)cc2)C(=O)C1
inactive: NCI-H23 lung 97.7% | NCI-H226 lung 100% | NCI-H322M lung 107% | HOP-62 NSCLC 106% | NCI-H460 lung 111% | HOP-92 NSCLC 127% | NCI-H522 lung 107% | A549/ATCC NSCLC 104% | 786-0 renal 100% | COLO 205 colon 113%

COc1cc(/C=C2\C(=O)N(Cc3ccc(Cl)cc3)c3ccccc32)cc(OC)c1OC
inactive: NCI-H23 lung 34.4% | NCI-H226 lung 46.7% | NCI-H322M lung 66.9% | HOP-62 NSCLC 55.9% | NCI-H460 lung 25.2% | HOP-92 NSCLC 44% | NCI-H522 lung 11.4% | 786-0 renal 32.7% | COLO 205 colon 48%
active: A549/ATCC NSCLC 9.8%

COc1ccc(-c2nc3sccn3c2/C=C/C(=O)c2cc(OC)c(OC)c(OC)c2)cc1
active: HOP-92 NSCLC -1.77% | NCI-H522 lung 5.02%
inactive: NCI-H23 lung 59.9% | NCI-H226 lung 87.4% | NCI-H322M lung 69.4% | HOP-62 NSCLC 79.1% | NCI-H460 lung 47% | A549/ATCC NSCLC 60.4% | 786-0 renal 78.3% | COLO 205 colon 79.2%

COc1ccc(Cn2nc(-c3ccccc3)c3c2CCc2cnoc2-3)cc1
inactive: NCI-H23 lung 60.3% | NCI-H226 lung 105% | NCI-H322M lung 101% | HOP-62 NSCLC 83.5% | NCI-H460 lung 80.5% | HOP-92 NSCLC 61.1% | NCI-H522 lung 70.3% | A549/ATCC NSCLC 69.4% | 786-0 renal 79.4% | COLO 205 colon 88.6%

O=C(CNCCO)Nc1ccc2ncnc(Nc3ccc(OCc4cccc(F)c4)c(Cl)c3)c2c1
inactive: NCI-H23 lung 98.9% | NCI-H226 lung 93.8% | NCI-H322M lung 33.4% | HOP-62 NSCLC 87% | NCI-H460 lung 88.7% | HOP-92 NSCLC 55.8% | NCI-H522 lung 46.3% | A549/ATCC NSCLC 71.6% | 786-0 renal 69.6% | COLO 205 colon 96%

O=C(Nc1ccc(Cl)cc1)Nc1ccc(Cl)c(Cl)c1
inactive: NCI-H226 lung 16.3% | NCI-H322M lung 23.7% | HOP-62 NSCLC 40.8% | A549/ATCC NSCLC 12.6% | 786-0 renal 39.1%
active: NCI-H23 lung -54.2% | NCI-H460 lung -9.05% | HOP-92 NSCLC 4.68% | NCI-H522 lung 0.643% | COLO 205 colon -2.8%

O=C(N/N=C/c1cccc(O)c1)c1ccccc1Nc1cccc(C(F)(F)F)c1
inactive: NCI-H23 lung 96.4% | NCI-H226 lung 76.7% | NCI-H322M lung 77.9% | HOP-62 NSCLC 73% | NCI-H460 lung 102% | HOP-92 NSCLC 63% | NCI-H522 lung 90.3% | A549/ATCC NSCLC 29.1% | 786-0 renal 43.5% | COLO 205 colon 117%

O=C(NCCN1CCOCC1)OCc1nc2nc(Cl)nc(N3CCOCC3)c2[nH]1
active: NCI-H460 lung 9.27% | NCI-H522 lung -29.8%
inactive: NCI-H23 lung 26.3% | NCI-H226 lung 62.6% | NCI-H322M lung 42.4% | HOP-62 NSCLC 32.5% | HOP-92 NSCLC 54.3% | A549/ATCC NSCLC 68.2% | 786-0 renal 58.1% | COLO 205 colon 110%

O=c1[nH]nc(-c2ccc(Cl)cc2)cc1Cc1cccc([N+](=O)[O-])c1
inactive: NCI-H23 lung 104% | NCI-H226 lung 91.9% | NCI-H322M lung 119% | HOP-62 NSCLC 96.3% | NCI-H460 lung 99.9% | HOP-92 NSCLC 44.2% | NCI-H522 lung 90.6% | A549/ATCC NSCLC 81.9% | 786-0 renal 103% | COLO 205 colon 101%

COc1ccc(/C=C(/c2ccccc2)[N+](=O)[O-])cc1
active: NCI-H23 lung -47.9% | NCI-H226 lung -6.73% | NCI-H322M lung 4.07% | HOP-62 NSCLC -36.2% | NCI-H460 lung -23.3% | HOP-92 NSCLC -55.6% | NCI-H522 lung -83.6% | A549/ATCC NSCLC 5.17% | 786-0 renal -93.4% | COLO 205 colon -71.9%

O=C(O)C(/C=C/c1ccco1)=N\Nc1nc(-c2ccc(Cl)cc2)cs1
inactive: NCI-H23 lung 57.7% | NCI-H226 lung 84% | NCI-H322M lung 68.5% | HOP-62 NSCLC 46.4% | NCI-H460 lung 37.6% | HOP-92 NSCLC 51.8% | NCI-H522 lung 39.4% | A549/ATCC NSCLC 51.4% | 786-0 renal 51.8% | COLO 205 colon 94.6%

NC(=O)c1cccc(-n2ccc3cc(NC(=O)Nc4cc(C(F)(F)F)cc(C(F)(F)F)c4)ccc32)n1
inactive: NCI-H23 lung 44.5% | NCI-H226 lung 70% | NCI-H322M lung 71.4% | HOP-62 NSCLC 44.8% | NCI-H460 lung 29% | HOP-92 NSCLC 52.5% | NCI-H522 lung 59.1% | A549/ATCC NSCLC 34.1% | 786-0 renal 24.3% | COLO 205 colon 62.5%
